The source made the active and inactive calls.
Legend:
[1] = E. coli DRC41 culture turbidity changes, primary screen, E. coli filamentation inducer project, strain DRC41, OD650, 48 h (AID 1152);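 note: E. coli MC1000 strain DRC41 lacking acrAB efflux pump and sulA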; settings: E. coli DRC41 (acrAB sulA), higher = more signal, called active from +8 up or from −8 down
[2] = small-molecule binders of probe aLefty1, primary screen, biochemical, small-molecule microarray, 635/667 nm fluorescence (AID 1153); settings: higher = more signal;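 note: score merges spot fluorescence with signal-to-noise ratio from the scanned slide images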
[3] = PSAC antagonists in infected red cells, primary screen, cell-based, P. falciparum Indochina, OD700, 1 h (AID 1154); settings: P. falciparum Indochina infected RBC osmotic lysis, higher = more signal, called active from +8 up or from −8 down
[4] = PSAC antagonists in infected red cells, primary screen, cell-based, P. falciparum Indochina, OD700, 2 h (AID 1155);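 note: lysis reports solute entry through the parasite surface anion channel PSAC; channel blockers reduce lysis of infected cells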; settings: P. falciparum Indochina infected erythrocytes, osmotic lysis OD700; higher = more signal, called active from +8 up or from −8 down
[5] = osmotic lysis modulators in infected erythrocytes, primary screen, PSAC antagonist project, cell-based, P. falciparum Indochina, OD700, 3 h (AID 1156); settings: higher = more signal, called active from +8 up or from −8 down
[6] = PSAC antagonists in infected red cells, primary screen, cell-based, P. falciparum Indochina, OD700, 18 h (AID 1157); settings: P. falciparum Indochina infected erythrocytes, osmotic lysis OD700, 18 h; higher = more signal, called active from +8 up or from −8 down
[7] = modulators of S6 phosphorylation in cells, primary screen, cell-based, A549, cytoblot, luminescence, serum-stimulated (AID 1158); settings: A549 phospho-S6 cytoblot, 5 h, higher = more signal;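 note: serum-stimulated A549 lung adenocarcinoma cells; signal is phosphorylated S6 detected by cytoblot immunostaining with HRP secondary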
[8] = target: NADPH oxidase 2 (Homo sapiens) (UniProt P04839); experiment: NOX2-dependent H2O2 signal modulators, primary screen, NOX inhibitor project, cell-based, HEK293-NOX2, PMA-stimulated, Amplex Red fluorescence (AID 1159); settings: 45 min, higher = more signal, called active from +8 up or from −8 down; note: test concentration not given here
[9] = target: NADPH oxidase 4 (Homo sapiens) (UniProt Q9NPH5); experiment: NOX4-dependent H2O2 signal modulators, primary screen, NOX inhibitor project, cell-based, HEK293-NOX4, tetracycline-induced, Amplex Red fluorescence (AID 1160); settings: 45 min, higher = more signal, called active from +8 up or from −8 down
[10] = target: NADPH oxidase 5 (Homo sapiens) (UniProt Q96PH1); experiment: NOX5-dependent H2O2 signal modulators, primary screen, NOX inhibitor project, cell-based, HEK293-NOX5, Amplex Red fluorescence (AID 1161); settings: HEK293-NOX5, ionomycin, 45 min, higher = more signal
Sequence of NADPH oxidase 5 (Homo sapiens) (Q96PH1 whole entry, looked up): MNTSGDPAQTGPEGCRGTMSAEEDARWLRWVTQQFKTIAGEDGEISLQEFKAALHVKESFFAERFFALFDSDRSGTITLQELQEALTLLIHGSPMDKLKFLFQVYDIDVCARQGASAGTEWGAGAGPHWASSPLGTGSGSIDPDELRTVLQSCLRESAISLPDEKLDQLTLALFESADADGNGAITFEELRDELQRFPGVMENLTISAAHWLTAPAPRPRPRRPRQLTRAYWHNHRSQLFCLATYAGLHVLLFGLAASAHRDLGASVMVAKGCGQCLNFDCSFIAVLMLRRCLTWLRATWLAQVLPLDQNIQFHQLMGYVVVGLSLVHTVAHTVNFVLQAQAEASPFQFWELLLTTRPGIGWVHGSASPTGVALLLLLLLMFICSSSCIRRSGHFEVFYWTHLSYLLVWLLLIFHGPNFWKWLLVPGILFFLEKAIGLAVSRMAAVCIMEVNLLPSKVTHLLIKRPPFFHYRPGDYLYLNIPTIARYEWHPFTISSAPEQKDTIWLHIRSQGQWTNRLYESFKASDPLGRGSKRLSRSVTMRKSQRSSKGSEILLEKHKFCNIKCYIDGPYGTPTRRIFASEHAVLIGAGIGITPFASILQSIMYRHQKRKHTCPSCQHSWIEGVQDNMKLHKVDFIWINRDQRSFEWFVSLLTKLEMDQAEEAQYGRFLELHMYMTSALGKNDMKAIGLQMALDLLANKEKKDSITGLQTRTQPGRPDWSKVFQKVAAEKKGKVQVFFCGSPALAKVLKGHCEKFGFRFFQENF

Sequence of NADPH oxidase 4 (Homo sapiens) (Q9NPH5 whole entry, looked up): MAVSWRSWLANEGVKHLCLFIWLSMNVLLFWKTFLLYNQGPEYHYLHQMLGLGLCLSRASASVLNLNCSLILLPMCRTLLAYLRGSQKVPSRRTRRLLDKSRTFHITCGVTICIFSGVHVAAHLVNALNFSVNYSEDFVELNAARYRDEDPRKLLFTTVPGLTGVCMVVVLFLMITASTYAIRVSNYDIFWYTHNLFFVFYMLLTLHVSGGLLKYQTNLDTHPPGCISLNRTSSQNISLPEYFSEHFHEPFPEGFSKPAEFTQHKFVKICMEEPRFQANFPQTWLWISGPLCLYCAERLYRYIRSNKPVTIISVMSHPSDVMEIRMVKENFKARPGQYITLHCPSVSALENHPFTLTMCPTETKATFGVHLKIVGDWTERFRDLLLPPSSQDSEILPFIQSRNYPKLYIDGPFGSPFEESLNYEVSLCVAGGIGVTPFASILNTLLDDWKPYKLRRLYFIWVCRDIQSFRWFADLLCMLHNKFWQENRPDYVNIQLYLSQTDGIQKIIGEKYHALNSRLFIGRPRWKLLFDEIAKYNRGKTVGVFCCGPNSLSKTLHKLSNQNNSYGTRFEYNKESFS
Sequence of NADPH oxidase 2 (Homo sapiens) (P04839 whole entry, looked up): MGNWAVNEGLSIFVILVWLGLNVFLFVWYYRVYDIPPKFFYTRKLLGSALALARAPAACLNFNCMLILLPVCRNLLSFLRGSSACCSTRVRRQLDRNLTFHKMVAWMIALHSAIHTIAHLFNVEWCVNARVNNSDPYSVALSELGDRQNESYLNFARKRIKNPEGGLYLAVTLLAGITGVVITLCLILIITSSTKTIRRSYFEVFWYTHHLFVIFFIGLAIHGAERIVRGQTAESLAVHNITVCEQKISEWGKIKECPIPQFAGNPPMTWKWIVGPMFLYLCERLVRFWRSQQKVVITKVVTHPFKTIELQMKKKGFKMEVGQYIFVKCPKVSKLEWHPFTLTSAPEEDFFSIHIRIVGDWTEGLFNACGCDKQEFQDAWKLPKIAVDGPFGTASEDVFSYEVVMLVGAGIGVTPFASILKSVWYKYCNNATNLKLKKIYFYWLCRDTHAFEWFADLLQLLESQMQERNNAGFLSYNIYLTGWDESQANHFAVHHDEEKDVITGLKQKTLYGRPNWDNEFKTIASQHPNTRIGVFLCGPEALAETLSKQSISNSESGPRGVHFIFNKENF

| SMILES | z-score [1] | composite z-score [2] | z-score [3] | z-score [4] | z-score [5] | z-score [6] | z-score [7] | z-score [8] | z-score [9] | z-score [10] |
| --- | --- | --- | --- | --- | --- | --- | --- | --- | --- | --- |
| COc1ccc(C(O)C2C=CC3C(=O)N(c4ccccc4)C(=O)C3N2Nc2ccccc2F)c2ccccc12 (stereo not given) | -0.462 (inactive) | 1.16 | 3.82 (inactive) | 1.71 (inactive) | 0.419 (inactive) | 1.05 (inactive) | -0.593 | -0.232 (inactive) | -1.7 (inactive) | -2.13 |
| COc1cc(CO)cc(I)c1O[C@H]1C=C(C(=O)NCCO)C[C@@H](N(CCN2CCOCC2)C(=O)C2CCCO2)[C@@H]1O (stereo not given in full) | 2.39 (inactive) | -0.245 | 0.961 (inactive) | -0.339 (inactive) | 0.483 (inactive) | 0.108 (inactive) | 0.545 | -0.842 (inactive) | 0.225 (inactive) | 0.235 |
| CCOC(=O)C1=C[C@@H](C(C)(C)C)N(S(=O)(=O)c2ccc(C)cc2)[C@H]1c1ccc(OC)cc1 | -0.0371 (inactive) | 0.235 | 1.44 (inactive) | 1.11 (inactive) | 0.457 (inactive) | 0.71 (inactive) | -0.454 | -1.67 (inactive) | 0.244 (inactive) | 1.65 |
| [N-]=[N+]=NCc1ccccc1[C@H]1OC(c2ccc(OCCCO)cc2)=N[C@@]1(Cc1ccccc1N=[N+]=[N-])C(=O)N1CCOCC1 | -0.476 (inactive) | 0.181 | 28.3 (active) | 22 (active) | 2.5 (inactive) | 3.77 (inactive) | -0.318 | -5.55 (inactive) | -1.03 (inactive) | -2.42 |
| C=CCNC(=O)[C@@H]1[C@H]2C(=O)O[C@H](c3ccccc3)[C@H](c3ccccc3)N2[C@H](c2ccc(OCCO)cc2)[C@@]12C(=O)Nc1ccc(C#CCNC(N)=O)cc12 | -0.582 (inactive) | 0.124 | 2.55 (inactive) | 0.268 (inactive) | 0.422 (inactive) | -0.0239 (inactive) | 0.386 | 1.88 (inactive) | 1.2 (inactive) | -0.268 |
| CCOC(=O)C[C@H]1[C@H](OC(=O)c2cc3ccccc3oc2=O)[C@@H](NC(=O)Cc2ccc(OC)cc2)c2cc(OCCCO)ccc2N1C(=O)Cc1ccc(OC)cc1 | 0.983 (inactive) | 1.28 | 6.34 (inactive) | -1.26 (inactive) | -0.456 (inactive) | -2.42 (inactive) | 1.32 | 1.38 (inactive) | 1.52 (inactive) | 0.991 |
| COc1cccc(C)c1NC(=O)O[C@H]1[C@H](OC(=O)Nc2ccc3c(c2)OCO3)[C@H](OC(=O)Nc2ccc3c(c2)OCO3)[C@@H](OC)O[C@@H]1CO | -0.66 (inactive) | 0.855 | 10.7 (active) | 1.4 (inactive) | 1.14 (inactive) | 0.691 (inactive) | -0.0632 | -1.52 (inactive) | -0.848 (inactive) | -1.37 |
| O=C1C2C=CC(C(O)C3CC=CCC3)N(Nc3ccc([N+](=O)[O-])cc3)C2C(=O)N1c1ccccc1 (stereo not given) | -0.852 (inactive) | 0.908 | 24.8 (active) | 5.02 (inactive) | 4 (inactive) | 1.2 (inactive) | -0.837 | -1.03 (inactive) | -3.02 (inactive) | -3.26 |
| C=C(C(=O)CC[C@@H](OC(=O)c1cccnc1)c1cccc(OCCO)c1)C(C)C | 1.35 (inactive) | -0.309 | 13.8 (active) | 0.717 (inactive) | -0.204 (inactive) | -1.02 (inactive) | 0.62 | -0.967 (inactive) | -0.193 (inactive) | -1.84 |
| O=C1O[C@H](c2ccccc2)[C@H](c2ccccc2)N2[C@H]1[C@@H](C(=O)O)[C@]1(C(=O)Nc3ccc(C#CC4(O)CCCCCC4)cc31)[C@H]2c1ccccc1OCCO | 0.782 (inactive) | 0.708 | -2.1 (inactive) | -0.922 (inactive) | -14.7 (active) | -0.743 (inactive) | 0.364 | 2.49 (inactive) | -1.56 (inactive) | -1.32 |
| COc1ccc(NN2C(C(O)c3ccccc3)C=CC3C(=O)N(C4CCCCC4)C(=O)C32)cc1 (stereo not given) | -0.775 (inactive) | 0.0479 | 11.8 (active) | 2.25 (inactive) | 1.31 (inactive) | 1.22 (inactive) | -0.388 | -2.76 (inactive) | -2.65 (inactive) | -2.39 |
| [N-]=[N+]=NCc1ccccc1C[C@]1(C(=O)N2CCCCC2)COC(c2ccc(OCCCO)cc2)=N1 | 2.89 (inactive) | -0.543 | 29.2 (active) | 19.5 (active) | 4.13 (inactive) | 2.11 (inactive) | -0.305 | -1.66 (inactive) | 0.0299 (inactive) | -1.38 |
| C=CCNC(=O)[C@@H]1[C@H]2C(=O)O[C@H](c3ccccc3)[C@H](c3ccccc3)N2[C@H](c2ccc(OCCO)cc2)[C@@]12C(=O)Nc1ccc(C#CC3=CCCCC3)cc12 | -0.874 (inactive) | -0.21 | 2.81 (inactive) | 1.98 (inactive) | -0.306 (inactive) | 1.87 (inactive) | -0.474 | 1.38 (inactive) | -0.894 (inactive) | 1.56 |
| C=C(COC)C(=O)CC[C@H](OC(C)=O)c1ccc(CO)o1 | 0.82 (inactive) | -0.0061 | 0.421 (inactive) | 0.112 (inactive) | -0.0728 (inactive) | -1.12 (inactive) | 0.555 | -1.04 (inactive) | -0.207 (inactive) | -1.31 |
| CCOC(=O)C[C@H]1[C@H](OC(=O)c2ccc(-c3ccccc3)cc2)[C@@H](NC(=O)c2ccc(-c3ccccc3)cc2)c2cc(OCCCO)ccc2N1C(=O)c1ccccc1 | -0.825 (inactive) | 0.0437 | 0.744 (inactive) | 0.745 (inactive) | -0.392 (inactive) | 0.678 (inactive) | -0.0382 | 0.546 (inactive) | -1.29 (inactive) | -0.655 |
| O=C(O)C1=CC[C@H]2C(=O)N(c3ccccc3)C(=O)[C@@H]12 | -0.569 (inactive) | 0.348 | 0.61 (inactive) | 1.11 (inactive) | -0.803 (inactive) | 0.707 (inactive) | -1 | 0.536 (inactive) | -0.267 (inactive) | -0.253 |
| COCCOC(=O)N1C(=O)[C@@]2(c3cc(C#CCNC(N)=O)ccc31)[C@H](C(N)=O)[C@H]1C(=O)O[C@H](c3ccccc3)[C@H](c3ccccc3)N1[C@@H]2c1ccc(O)cc1 | 0.989 (inactive) | 0.316 | 1.65 (inactive) | -0.132 (inactive) | -1.12 (inactive) | 0.141 (inactive) | 0.189 | 0.161 (inactive) | -0.181 (inactive) | 0.00933 |
| COCCOC(=O)N1C(=O)[C@@]2(c3cc(C#CCCO)ccc31)[C@H](C(=O)N1CCN(c3ncccn3)CC1)[C@H]1C(=O)O[C@H](c3ccccc3)[C@H](c3ccccc3)N1[C@@H]2c1ccc(OCCO)cc1 | -0.862 (inactive) | 0.197 | 11.4 (active) | 3.12 (inactive) | 0.72 (inactive) | 1.39 (inactive) | -0.633 | 1.45 (inactive) | 0.709 (inactive) | 1.21 |
| CCCCCCc1nc(-c2ccc(OC)nc2)c(C)c2c1[Si](C(C)C)(C(C)C)OC2 | 0.579 (inactive) | -0.115 | 1.74 (inactive) | -0.0075 (inactive) | 0.974 (inactive) | -0.349 (inactive) | 1.34 | -1.98 (inactive) | -0.117 (inactive) | -2.71 |
| C=CCC(OC(C)=O)[C@@H]1[C@@H](N(Cc2ccc(-c3ccccc3)cc2)C(=O)Cc2ccc(OC)cc2)c2cc(OCCCO)ccc2N1C(=O)Cc1ccc(OC)cc1 (stereo not given in full) | -0.92 (inactive) | 0.299 | 3.76 (inactive) | -0.313 (inactive) | 0.167 (inactive) | 0.141 (inactive) | 0.518 | -3.55 (inactive) | 0.194 (inactive) | -0.0291 |
| COc1c(C)cc(-c2nc(-c3ccccc3)c3c(c2C)CO[Si]3(C(C)C)C(C)C)cc1C | -1.31 (inactive) | 0.0505 | 0.614 (inactive) | 0.521 (inactive) | -0.81 (inactive) | 0.261 (inactive) | 0.564 | -0.41 (inactive) | 0.529 (inactive) | -2.03 |
| C=CCNC(=O)[C@H]1[C@@H]2C(=O)O[C@@H](c3ccccc3)[C@@H](c3ccccc3)N2[C@@H](c2ccc(OCCO)cc2)[C@]12C(=O)N(C(=O)OCCOC)c1ccc(C#CCNC(N)=O)cc12 | 0.33 (inactive) | 0.298 | 2.53 (inactive) | 0.666 (inactive) | 1.09 (inactive) | 0.83 (inactive) | 0.387 | 1.76 (inactive) | 1.44 (inactive) | 0.12 |
| C=CCNC(=O)[C@H]1[C@@H]2C(=O)O[C@@H](c3ccccc3)[C@@H](c3ccccc3)N2[C@@H](c2ccc(OCCO)cc2)[C@]12C(=O)N(C(=O)OCCOC)c1ccc(C#CCC(C(=O)OC)C(=O)OC)cc12 | -0.335 (inactive) | 0.123 | 4.28 (inactive) | 1.28 (inactive) | 0.743 (inactive) | 0.656 (inactive) | -0.116 | 1.64 (inactive) | 0.791 (inactive) | 0.621 |
| C[C@]12C(=O)N(CCO)[C@@H]3C(=O)N(c4ccc(Cl)cc4)CC=CC31O[C@@H]1/C=C\CCCOC(=O)C12 (stereo not given in full) | -0.295 (inactive) | 0.161 | 0.505 (inactive) | 0.176 (inactive) | 0.228 (inactive) | 0.359 (inactive) | -0.362 | 1.96 (inactive) | -0.22 (inactive) | 2.65 |
| C=CCN1C(=O)[C@@]2(O[C@@H](CCO)[C@H]([Si](C)(C)c3ccc(OC)cc3)[C@H]2C)c2cc(N3CCCCC3=O)ccc21 | 0.424 (inactive) | 0.102 | 23.8 (active) | 7.85 (inactive) | -0.302 (inactive) | 1.9 (inactive) | 1.44 | -1.63 (inactive) | -0.258 (inactive) | -0.607 |
